In the library only some 12% were active in any assay of this set; here they are far more common.
Pf growth 96h: P. falciparum growth inhibition at 96 hours | P. falciparum luciferase reporter growth, 96 h | Potency, µM (highest dose often 28.7 µM), for inactives: top-dose activity change, negative = inhibition, actives largely listed as inhibitors | 6.9% of 320,000 active | AID 504834; further: on the % scale 0 is the no-effect control and ±100 the full control effect
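Readout is luminescence from an integrated firefly luciferase in P. falciparum. Red cells, 2% hematocrit and 0.05% parasitemia final, were cultured with compound through two parasite generations (96 hours) at 37 C, 5% CO2.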
SARS PLP yeast: inhibitors of SARS-CoV papain-like protease in yeast. AID 485353. S. cerevisiae expressing SARS-CoV PLpro, growth rescue. 0.19% of 330,000 active. Potency, µM (doses to about 32.9 µM), without a hit: top-dose activity, positive = growth rescue, hits mostly activators; calls by dose curve; further: 0% is about no effect; nearly all actives have a fitted effect of over 55% in size
AmpC inh detg: inhibitors of E. coli AmpC beta-lactamase with detergent | P00811 | AmpC hydrolysis of nitrocefin, absorbance 480 nm, 0.01% Triton | Potency, µM (doses to about 114 µM), for the others: top-dose activity change, negative = inhibition, most hits filed as inhibitors | 0.041% of 370,000 active | AID 485294;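 further: 0% = no-compound wells and -100% = no-enzyme wells; nearly all actives have a fitted effect of over 25% in size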
Target sequence (P00811 whole entry, looked up): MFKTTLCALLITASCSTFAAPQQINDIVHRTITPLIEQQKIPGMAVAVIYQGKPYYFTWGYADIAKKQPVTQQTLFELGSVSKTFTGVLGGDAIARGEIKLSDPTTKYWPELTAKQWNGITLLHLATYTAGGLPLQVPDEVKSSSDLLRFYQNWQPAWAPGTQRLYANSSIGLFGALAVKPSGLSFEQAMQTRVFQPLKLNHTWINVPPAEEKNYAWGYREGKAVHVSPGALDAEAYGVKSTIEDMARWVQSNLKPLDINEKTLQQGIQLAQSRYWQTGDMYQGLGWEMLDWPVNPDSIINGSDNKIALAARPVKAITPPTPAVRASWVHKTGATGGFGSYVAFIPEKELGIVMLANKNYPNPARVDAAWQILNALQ
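AmpC (5.3 nM in the dispensed reagent) in 20 mM phosphate pH 7.0 with 0.01% (detergent screen) or 0.0001% Triton X-100 was preincubated with compounds for 15 min at room temperature. Nitrocefin was then added from an 800 uM solution, and hydrolysis was followed at 480 nm.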
Pf growth 48h: inhibits P. falciparum growth in the first generation, 48 h; Potency, µM (titrated, usually from 28.7 µM), for the others: at the top dose activity change, negative = inhibition, actives largely listed as inhibitors; 5.9% of 310,000 active; P. falciparum luciferase growth in erythrocytes, 48 h; further: on the % scale 0 is the no-effect control and ±100 the full control effect
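Cell-based growth assay: transgenic P. falciparum expressing firefly luciferase, cultured in red cells within RPMI 1640 containing 0.5% w/v Albumax, 24 mM bicarbonate and gentamycin. A drop in luciferase activity indicates inhibition.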
AmpC no deterg: inhibitors of E. coli AmpC beta-lactamase without detergent. 0.52% of 330,000 active. AID 485341. AmpC nitrocefin hydrolysis, absorbance 480 nm, 0.0001% Triton. Potency, µM (top dose mostly 57.1 µM), inactives show top-dose activity change, negative = inhibition, most hits filed as inhibitors;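 further: plate controls were no compound for no effect and no enzyme for full effect; nearly all actives have a fitted effect of over 20% in size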
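AmpC (5.3 nM in the dispensed reagent) in 20 mM phosphate pH 7.0 with 0.01% (detergent screen) or 0.0001% Triton X-100 was preincubated with compounds for 15 min at room temperature. Nitrocefin was then added from an 800 uM solution, and hydrolysis was followed at 480 nm.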
Sm TGR inh: inhibitors of Schistosoma mansoni thioredoxin glutathione reductase. Q962Y6. purified TGR, DTNB reduction, TNB absorbance 405 nm. Potency, µM (top dose mostly 114 µM), for the others: at the highest dose activity change, negative = inhibition, hits mostly inhibitors. 3% of 360,000 active; further: on the % scale 0 is the no-effect control and ±100 the full control effect; nearly all actives have a fitted effect of over 60% in size
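TGR 20 nM + NADPH 100 uM (dispensed conc.), cpd preinc 15 min RT; start with NADPH (500 uM addition) then DTNB (15 mM addition). Kinetic TNB absorbance, 405 nm filter. Four-parameter Hill fit across titration.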
An asterisk follows results filed as active; ? = inconclusive; nt = no result given; [ ] = dose if it differs, or a comment. Unless noted, the call rests on the fitted dose curve; in most records, active means well fitted curve in the direction sought with a large enough effect; inconclusive means small, poorly fitted or top-dose-only effect, or another doubt; inactive means no such curve, though single readings can be large; an effect the other way counts as inactive or inconclusive. Potency means the concentration at half of the fitted maximal effect.

SMILES	Pf growth 96h	SARS PLP yeast	AmpC inh detg	Pf growth 48h	AmpC no deterg	Sm TGR inh
Cc1nnc(NC(=O)c2ccco2)s1	77%	-24%	-13%	-4%	-19%	-4%
COc1ccc(N(CC(=O)NC(C)c2ccccc2)S(=O)(=O)c2c(C)nn(C)c2C)cc1 (stereo unspecified)	nt	nt	2%	nt	nt	2%
C=C(C)COc1cc2oc(=O)c(CC(=O)N3C[C@H]4C[C@@H](C3)c3cccc(=O)n3C4)c(C)c2cc1Cl	10µM*	0%	-9%	-17%	140%	?
O=C(Nc1cccc(F)c1)c1ccc(-c2ccccc2C(F)(F)F)o1	15µM*	-43%	?	?	-14%	?
COc1ccc(CC(=O)NNC(=O)c2cc(Cl)ccc2OC)cc1	14%	-1%	0%	0%	-3%	-2%
COc1cc(C2=Nc3ccc(Br)cc3C(c3ccccc3)N2CC(=O)NN)cc(OC)c1OC (stereo unspecified)	?	0%	-3%	8.3µM*	145%	-1%
CC(c1nnc(SCC(=O)Nc2ccc3[nH]c(=O)[nH]c3c2)n1Cc1ccccc1)N(C)C (stereo unspecified)	39%	-4%	-17%	nt	-13%	17%[11.4 µM]
Cc1ccc(S(=O)(=O)NCC(=O)OCC(=O)N(C)C2CCS(=O)(=O)C2)cc1 (stereo unspecified)	3%	3%	-17%	55%	-5%	2%
O=C1NC(=O)N(Cc2ccccc2)C(=O)/C1=C/C=C/c1ccco1	-1%	-5%	-6%	0%	?	6.3µM*
CCCC1NC(=S)N(C2CCCCC2)C1=O (stereo unspecified)	2.9µM*	9%	-9%	0%	-15%	-4%
Cc1ccc(C(=O)CCC(=O)O)cc1	17%	3%	-4%	nt	-8%	?
COc1ccc(-c2ccc(C#N)c(SCC(=O)NC3CC3)n2)cc1OC	?	1%	-7%	-3%	-27%	8%
COc1ccc(Cl)cc1S(=O)(=O)NC(C)C(=O)NCc1cccnc1 (stereo unspecified)	0%	-2%	-7%	28%	1%	-2%
CC(C)(C)NC(=O)CSc1nc(Cc2ccccc2)nc2ccccc12	13µM*	20%	-7%	-17%	36%	-15%
CCCN1C(=O)c2ccc(C(=O)NCc3ccco3)cc2C1=O	-20%	-3%	2%	16%	-33%	32µM*
Cn1cnnc1SCC(=O)Nc1ccc2ccccc2c1	156%	2%	2%	52%	-17%	-17%
NS(=O)(=O)c1ccc(NC(=O)COC(=O)COc2ccc(Cl)cc2)cc1	-21%	0%	-1%	19%	-38%	-21%
COc1ccc(N2C(=O)/C(=C/c3ccc(N(C)C)o3)C(=O)NC2=S)cc1	1%	2%	-17%	nt	-7%	?
COc1cc(C(=O)Nc2ccc3ccccc3c2)cc(OC)c1OC	1.7µM*	-9%	-15%	5.2µM*	52%	-6%
Cn1cccc1/C=C1\SC(=S)N(Nc2ccccc2)C1=O	1%	-1%	3%	?	-39%	-4%
Cc1ccc(NC(=O)C2CCN(C(=O)OC(C)(C)C)CC2)cc1S(=O)(=O)N1CCCCC1	?	2%	8%	13µM*	57%	-2%
Nc1c(C(=O)NCc2ccco2)nnn1CC(=O)Nc1ccc2c(c1)OCO2	?	1%	?	12µM*	-17%	0%
Cc1cccc(Oc2nc(-c3ccncc3)nc3ccccc23)c1	1.5µM*	-1%	-4%	1.7µM*	52%	-2%
COc1ccc(-c2c(C)c3ccc(O)c(CN4CCCC4)c3oc2=O)cc1	nt	nt	4%	nt	nt	4%
CCNc1nc(NCC)n2c(SCC(=O)Nc3cc(OC)ccc3OC)nnc2n1	8.3µM*	-7%	?	?	9%	-8%
SMILES	Pf growth 96h	SARS PLP yeast	AmpC inh detg	Pf growth 48h	AmpC no deterg	Sm TGR inh
Cc1cc(CN2CCN(c3cccc(C)c3C)CC2)cs1	nt	nt	15%	nt	nt	8%
COc1ccc(N2CCN(C(=O)NC34CC5CC(CC(C5)C3)C4)CC2)cc1	5.2µM*	-2%	-3%	nt	54%	-16%
CC(C(=O)OCC(=O)c1ccc(Br)cc1)N1C(=O)C2C3CCC(C3)C2C1=O (stereo unspecified)	12µM*	3%	-10%	24%	60%	-14%
CCCCC(=O)Nc1ccc2c(c1)nc(CN1CCN(C(=O)OCC)CC1)n2C	7%	1%	-4%	?	34%	4%
CC(=O)C1=C(C)OC(N)=C(C#N)C1c1ccco1 (stereo unspecified)	?	-1%	0%	?	-15%	13µM*
NS(=O)(=O)c1ccc(CCNC(=O)c2cc(-c3ccco3)nc3ccccc23)cc1	?	-13%	-2%	?	-33%	8.9µM*
COc1ccc2c(c1)OC[C@H]1[C@H]2N2C(=O)CN(Cc3ccc(F)cc3)C(=O)[C@@]2(C)[C@H]1c1ccccc1	?	0%	-5%	?	37%	1%
N#C/C(=C/c1ccc(N2CCCCCC2)o1)c1cccc(F)c1	nt	-21%	-5%	-15%	-45%	?
COc1cc2c(-c3ccc4[nH]ccc4c3)c(-c3ccc(C#N)cc3)oc(=O)c2cc1OC	4.7µM*	-17%	-5%	?	4%	-7%
Cc1nn(C)cc1CN(C)C(=O)c1nn2c(c1Br)NC(c1cccs1)CC2C(F)(F)F (stereo unspecified)	5.2µM*	0%	-2%	13µM*	0%[2.29 µM]	-1%
CS(=O)(=O)NCCc1csc2nc(-c3ccccc3)nn12	nt	nt	1%	nt	nt	8%
CC(=O)Nc1ccc(-c2csc(NC(=O)C3CCN(S(=O)(=O)c4cccs4)CC3)n2)cc1	?	8%	?	2.1µM*	-12%	-2%
Cn1c(-c2cccc(Br)c2)cnc1NCc1cccc(F)c1	nt	nt	-1%	nt	nt	8%
CC(=O)Nc1ccccc1-c1nc2ccccc2n(CC(=O)Nc2cccc(C)c2C)c1=O	nt	nt	7%	nt	nt	-2%
COc1ccc(C(=O)c2sc(Nc3ccccc3)c(C(=O)Nc3ccc(OC)c(OC)c3)c2N)cc1	?	4%	-8%	13µM*	16%	0%
Cc1c(-c2c(C#N)c(N)nc3c2CCCCCC3)cnn1C	10µM*	6%	-1%	?	-5%	-13%
Cn1c2ccccc2c(=O)c2c(=O)n(C3CCCCC3)c(-c3cccs3)nc21	nt	-3%	-1%	6.6µM*	-34%	0%
CN1CCN(C(c2ccccc2)c2ccc(Cl)cc2)CC1 (stereo unspecified)	?	nt	-14%	?	41%	-2%

Screens: PubChem BioAssay, National Center for Advancing Translational Sciences (NCATS)
